Calls of active or inactive are those of the source.
Experiments:
[1] = A549 cell viability effects, profiling panel, calcein-AM fluorescence, 48 h, basal (AID 1162); settings: higher = more signal
[2] = adipocyte viability effects, profiling panel, cell-based, 3T3-L1 adipocytes, calcein-AM fluorescence, 48 h, basal (AID 1163); settings: 3T3-L1 adipocytes viability, higher = more signal
[3] = HepG2 cell viability effects, profiling panel, calcein-AM fluorescence, 48 h, basal (AID 1164); settings: higher = more signal
[4] = MM1S cell viability effects, profiling panel, calcein-AM fluorescence, 48 h, basal (AID 1165); settings: higher = more signal;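 note: viability of MM1S multiple myeloma cells under basal unstimulated conditions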
[5] = basal RPMI8226 viability, no added stimulus, profiling panel, cell-based, calcein-AM fluorescence, 48 h, PK04 Diversity Set (AID 1166); settings: RPMI8226 myeloma viability, higher = more signal;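 note: cells grown under basal conditions without added stimulus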
[6] = basal HepG2 mitochondrial membrane potential changes, profiling panel, cell-based, JC-1 fluorescence, 24 h, 100 nL compound (AID 1167); settings: higher = more signal
[7] = basal 3T3-L1 adipocyte mitochondrial potential changes, profiling panel, cell-based, JC-1 fluorescence, 3T3-L1 adipocytes, 24 h, 100 nL compound (AID 1168); settings: JC-1 mitochondrial fluorescence, higher = more signal, called active from +8 up or from −8 down
[8] = basal RPMI8226 mitochondrial membrane potential changes, profiling panel, cell-based, JC-1 fluorescence, 24 h, 100 nL compound (AID 1169); settings: RPMI8226 myeloma, JC-1 mitochondrial potential fluorescence, higher = more signal
[9] = basal MM1S mitochondrial membrane potential changes, profiling panel, cell-based, JC-1 fluorescence, 24 h, 100 nL compound (AID 1170); settings: higher = more signal
[10] = A549 lung cancer cell viability effects, profiling panel, resazurin fluorescence, 24 h, PK04 Diversity Set (AID 1171); settings: higher = more signal, called active from +8 up or from −8 down
Note: test concentration not given here.

CN(C)C(=O)[C@@]1(Cc2ccccc2)N=C(c2ccc(OCCCO)cc2)O[C@H]1c1ccccc1
z-score [1]: -0.518
z-score [2]: 0.208
z-score [3]: 0.64
z-score [4]: -0.918
z-score [5]: -3.24
z-score [6]: 0.285
z-score [7]: 0.708 (inactive)
z-score [8]: -0.0484
z-score [9]: -0.303
z-score [10]: 1.18 (inactive)

[N-]=[N+]=NCc1ccccc1[C@@H]1OC(c2ccc(OCCCO)cc2)=N[C@]1(CCS(=O)(=O)c1ccccc1)C(=O)O
z-score [1]: 0.338
z-score [2]: -0.801
z-score [3]: 1.05
z-score [4]: 0.078
z-score [5]: -0.206
z-score [6]: -1.69
z-score [7]: -1.02 (inactive)
z-score [8]: -0.178
z-score [9]: -1.39
z-score [10]: -0.216 (inactive)

CCCN1C(=O)[C@@]2(Cc3ccccc31)N=C(c1ccc(OCCCO)cc1)O[C@H]2c1ccccc1
z-score [1]: -1.06
z-score [2]: 0.526
z-score [3]: -1.1
z-score [4]: -3.51
z-score [5]: -4.16
z-score [6]: -0.895
z-score [7]: 0.201 (inactive)
z-score [8]: -1.16
z-score [9]: -0.502
z-score [10]: -1.11 (inactive)

CC(C)N1C(=O)C[C@@](C(=O)O)(c2ccc([N+](=O)[O-])cc2)[C@H]1c1ccc(CO)cc1
z-score [1]: 2.22
z-score [2]: -0.246
z-score [3]: 0.74
z-score [4]: 0.389
z-score [5]: 1.1
z-score [6]: 1.52
z-score [7]: 0.546 (inactive)
z-score [8]: -0.108
z-score [9]: 0.435
z-score [10]: -0.602 (inactive)

Oc1ccc2cc[n+](Cc3cc4c(cc3Br)OCO4)cc2c1
z-score [1]: 1.58
z-score [2]: -0.35
z-score [3]: 0.312
z-score [4]: 0.677
z-score [5]: -1.77
z-score [6]: -1.12
z-score [7]: 0.418 (inactive)
z-score [8]: -0.123
z-score [9]: 0.313
z-score [10]: -0.585 (inactive)

CS(=O)(=O)CCOC(=O)C1=CC(CCCO)=CC(c2ccc(CN3CCCC3)cc2)N(Cc2sc3ccccc3c2Cl)C=C1C(=O)OCCS(C)(=O)=O (stereo not given)
z-score [1]: 0.389
z-score [2]: 0.958
z-score [3]: 0.888
z-score [4]: -1.59
z-score [5]: 0.16
z-score [6]: 2.41
z-score [7]: 0.0187 (inactive)
z-score [8]: -0.544
z-score [9]: -0.299
z-score [10]: 0.328 (inactive)

COC(=O)[C@@]1(Cc2ccc(F)cc2)[C@H]2c3cc(C(=O)N4CCCC4)n(CCc4c[nH]c5ccccc45)c3C[C@H]2CN1C(=O)c1ccccc1
z-score [1]: -1.41
z-score [2]: -0.743
z-score [3]: -1.33
z-score [4]: -1.57
z-score [5]: -3.02
z-score [6]: 0.28
z-score [7]: -0.222 (inactive)
z-score [8]: -0.915
z-score [9]: -1.21
z-score [10]: -1.22 (inactive)

O=C1C2C=CC(C(O)c3cccc(O)c3)N(Nc3ccc([N+](=O)[O-])cc3)C2C(=O)N1c1ccccc1 (stereo not given)
z-score [1]: -0.505
z-score [2]: -0.55
z-score [3]: -0.0586
z-score [4]: -0.0899
z-score [5]: 0.45
z-score [6]: -2.01
z-score [7]: -1.78 (inactive)
z-score [8]: -0.217
z-score [9]: -1.25
z-score [10]: 0.014 (inactive)

COC(=O)[C@@]1(Cc2ccc(OC)cc2)[C@H]2c3cc(C(=O)N4CCCC4)n(CCc4c[nH]c5ccc(O)cc45)c3C[C@H]2CN1C(=O)c1ccccc1
z-score [1]: 1.06
z-score [2]: -0.226
z-score [3]: 0.8
z-score [4]: -0.927
z-score [5]: 0.305
z-score [6]: 0.873
z-score [7]: -0.793 (inactive)
z-score [8]: -0.259
z-score [9]: -0.401
z-score [10]: 0.521 (inactive)

CO[C@H]1O[C@H](CO)[C@@H](OC(=O)Nc2ccc3c(c2)OCO3)[C@H](OC(=O)Nc2ccc3c(c2)OCO3)[C@@H]1OC(=O)Nc1ccc2c(c1)OCO2
z-score [1]: -0.077
z-score [2]: 0.0003
z-score [3]: -0.797
z-score [4]: -1.89
z-score [5]: -1.84
z-score [6]: -1.14
z-score [7]: -0.13 (inactive)
z-score [8]: -0.538
z-score [9]: -0.357
z-score [10]: -0.333 (inactive)

O=C(NCCN1CCOCC1)[C@@H]1c2ccccc2C(=O)N(C2Cc3ccccc3C2)[C@H]1c1ccc(CO)cc1
z-score [1]: 2.31
z-score [2]: 1.58
z-score [3]: 2.01
z-score [4]: 0.578
z-score [5]: 1.35
z-score [6]: 4.03
z-score [7]: 0.894 (inactive)
z-score [8]: -0.647
z-score [9]: 0.291
z-score [10]: 0.326 (inactive)

C=CC[C@@H](OC(=O)Nc1ccc(SC)cc1)c1ccc(O)c(F)c1
z-score [1]: 1.12
z-score [2]: -0.475
z-score [3]: -0.889
z-score [4]: -2.14
z-score [5]: -1.75
z-score [6]: -2.43
z-score [7]: 4.4 (inactive)
z-score [8]: -0.343
z-score [9]: -1.04
z-score [10]: -0.68 (inactive)

COCCOC(=O)N1C(=O)[C@@]2(c3cc(C#CC4=CCCCC4)ccc31)[C@H](c1ccccc1OCCO)N1[C@H](c3ccccc3)[C@H](c3ccccc3)OC(=O)[C@H]1[C@@H]2C(=O)NC[C@H](O)c1ccccc1
z-score [1]: -1.86
z-score [2]: 1.44
z-score [3]: -0.529
z-score [4]: -3.08
z-score [5]: -3.9
z-score [6]: 0.315
z-score [7]: 2.5 (inactive)
z-score [8]: -0.817
z-score [9]: -1.07
z-score [10]: -1.59 (inactive)

O=C(C1N=C(c2ccc(OCCCO)cc2)N(c2ccccc2)O1)N1CCCCC1 (stereo not given)
z-score [1]: 0.775
z-score [2]: 0.936
z-score [3]: 0.772
z-score [4]: 0.301
z-score [5]: 0.609
z-score [6]: 0.223
z-score [7]: -0.716 (inactive)
z-score [8]: -0.779
z-score [9]: -0.313
z-score [10]: 1.07 (inactive)

CCOC(=O)[C@@H]1CCCCN1C(=O)C(=O)OC
z-score [1]: -0.856
z-score [2]: -0.116
z-score [3]: 0.0129
z-score [4]: 0.143
z-score [5]: 0.13
z-score [6]: -0.684
z-score [7]: -0.603 (inactive)
z-score [8]: -0.0109
z-score [9]: 0.0743
z-score [10]: -0.599 (inactive)
